# Source: PubChem BioAssay AID624156 (Broad Institute, 2012)
# Among all 46,000 compounds or so, about 900 (2%) were called active. Not shown: some 1% with an inconclusive outcome. This excerpt belongs to a sample that is enriched for actives. A number with no mark means an inactive call. Cut-off read from the data, not from the text of the source: active = ROS induction above about 79% (passing the limit was not always enough); inconclusive = no clear call, values can overlap the other calls.
# Assay: ROS inducers in U2OS cancer cells, primary screen, cell-based, H2DCF-DA fluorescence (AID 624156);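 note: 0% = DMSO vehicle median and 100% = reference compound median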
# Conditions: at 10 µM, active compounds read high
row,Compound,ROS induction (% of piperlongumine)
1,CC(C)CC(C(=O)O)N1C(=O)c2ccccc2C1=O (centres undefined),-9.51%
2,Cc1ccc(C(=O)N/C(=C\c2ccccc2)C(=O)Nc2c(C)n(C)n(-c3ccccc3)c2=O)cc1,0.477%
3,CC(C)NC(=O)c1ccc2c(c1)N(Cc1ccccc1)C(=O)CS2,-7.88%
4,CCC(C(=O)Nc1ccc(OC)c(OC)c1)n1c(C)c2cnn(-c3ccccc3)c(=O)c2c1C (centres undefined),6.12%
5,Cc1noc(C)c1NC(=O)N(C)C[C@H]1Oc2ccc(NC(=O)Nc3ccc(C(F)(F)F)cc3)cc2CC(=O)N([C@@H](C)CO)C[C@@H]1C,87.8% (active)
6,NC(=O)N1CCc2ccccc21,6.65%
7,CC(C)(C)NC(=S)N1CCn2cccc2C1c1ccccc1F (centres undefined),2.09%
8,C=CCn1c2ccccc2c2nnc(SCCCC(=O)c3ccc(F)cc3)nc21,81.9% (active)
9,Cc1ccc(CNC(=O)c2nc3c(nnn3Cc3ccco3)c(=O)[nH]2)cc1,27.5%
10,O=C(N1CCCc2ccccc21)N1c2ccccc2Sc2ccccc21,-12.4%
11,C[C@@H]1CN([C@@H](C)CO)C(=O)Cc2cc(NC(=O)Cn3cnnn3)ccc2O[C@@H]1CN(C)S(=O)(=O)c1cn(C)cn1,4.76%
12,O=C(CSc1n[nH]c(-c2ccncc2)n1)Nc1ccccc1F,-7%
13,C[C@H]1CN([C@@H](C)CO)C(=O)Cc2cc(NS(=O)(=O)c3cccs3)ccc2O[C@H]1CN(C)Cc1ccncc1,-8.79%
14,Cc1c(S(=O)(=O)Nc2ccc(Cl)cc2)sc2ccc(Cl)cc12,-12.9%
15,COC(=O)c1ccccc1NC(=O)CSc1n[nH]c(-c2ccncc2)n1,-0.326%
16,CNC(=O)NC(=O)CSc1ncnc2sc(-c3ccccc3)cc12,5.81%
17,C=CCNC(=O)[C@H]1[C@@H]2C(=O)O[C@@H](c3ccccc3)[C@@H](c3ccccc3)N2[C@@H](c2ccccc2OCCO)[C@]12C(=O)N(C(=O)OCCOC)c1ccc(C#Cc3ccc(OC)cc3)cc12,15.7%
18,COC(=O)c1ccc(-c2ccco2)n1CC(=O)NC1CCCC1,-2.05%
19,O=C(CCCn1c(=O)c2cccn2c2ccccc21)N1CCCCC1,-0.17%
20,CC(=O)Nc1ccc(NC(=O)CN(c2ccccc2Br)S(C)(=O)=O)cc1,-14%
21,COc1ccc(NS(=O)(=O)c2ccc(OCC(F)(F)F)c(C#N)c2OCC(F)(F)F)cc1,-8.52%
22,Cc1ccc(Nc2cc(C(=O)NCC3CCCO3)c3ccccc3n2)cc1C (centres undefined),1.21%
23,COC(=O)c1c(C)n(CCNc2ccc([N+](=O)[O-])cc2)c2ccc(O)cc12,98.5% (active)
24,CC(=O)Nc1ccc(Nc2c3c4c(cccc4[nH]c2=O)C(=O)c2ccccc2-3)cc1,105% (active)
25,O=C1c2ccccc2S(=O)c2ccccc2S(=O)(=O)N1Cc1ccccc1 (centres undefined),205% (active)

row,Compound,ROS induction (% of piperlongumine)
1,Cc1cccc(NC(=S)N2CCn3cccc3C2c2cccs2)c1 (centres undefined),-3.68%
2,COc1ccc(S(=O)(=O)N(C)C)cc1,-6.36%
3,C[C@H]1CN([C@@H](C)CO)C(=O)CCCn2cc(nn2)CO[C@H]1CN(C)S(=O)(=O)c1ccc2ccccc2c1,9.35%
4,O=C(Oc1c(Br)cc(Br)c2cccnc12)N1CCOCC1,3.35%
5,Cc1cccc(N2CCN(C(=O)CC3(CC4=NS(=O)(=O)c5ccccc5N4)CCCC3)CC2)c1C,172% (active)
6,COc1ccccc1N(CC(=O)Nc1ccc(C(F)(F)F)cc1)S(C)(=O)=O,4.82%
7,COC(=O)c1ccc(NCc2cc(O)ccc2O)cc1,10.2%
8,Cc1ccc2c(c1)c(-c1ccccc1)c(-c1ccccc1)n2CC(O)CNCc1ccco1 (centres undefined),4.62%
9,CC(C)C1Cc2c(sc3nc(SCC(=O)Nc4ccccc4)nc(N)c23)CO1 (centres undefined),44%
10,O=C(Nc1cccc(-c2nc3ccccc3o2)c1)c1ccc(Br)cc1,4.05%
11,Brc1ccc(CSc2c[nH]c3ccccc23)cc1,-17.1%
12,C[C@@H]1CN([C@@H](C)CO)C(=O)c2cc(NC(=O)Cc3ccccc3)ccc2O[C@H]1CN(C)Cc1ccc(Cl)c(Cl)c1,44.7%
13,Cn1nnc(NC(=O)COc2ccc(Cl)cc2Cl)n1,-1.96%
14,Cc1c(C(=O)N(Cc2ccccc2)Cc2cccnc2)cnn1-c1ccc(F)cc1,-9.45%
15,COc1ccc(CCNC(=O)c2cc3ccccc3c(=O)o2)cc1OC,19.8%
16,N#Cc1c(SCC(=O)Nc2ccccc2)ncc2cc3ccccc3nc12,192% (active)
17,Fc1ccc(NCc2cn(-c3ccccc3)nc2-c2cccs2)c(F)c1,-6.92%
18,C=CCn1c2ccccc2c2nnc(SCC(=O)N3c4ccccc4Sc4ccccc43)nc21,11.2%
19,C[C@@H]1CN([C@H](C)CO)C(=O)Cc2cc(NC(=O)Nc3ccccc3)ccc2O[C@@H]1CN(C)Cc1ccc(C(F)(F)F)cc1,23.2%
20,Cn1c(COc2ccc(C(C)(C)c3ccccc3)cc2)n[nH]c1=S,-8.56%
21,C[C@H](CO)N1C[C@H](C)[C@H](CN(C)C(=O)Nc2ccc3c(c2)OCO3)Oc2ncc(Br)cc2C1=O,2.65%
22,CCN(CC)c1nc(C#N)nc(OC)n1,55.7%
23,C[C@H]1CN([C@@H](C)CO)C(=O)c2cccc(NS(=O)(=O)c3ccc(Cl)cc3)c2O[C@@H]1CN(C)Cc1ccc(Oc2ccccc2)cc1,23.2%
24,C[C@H]1CN([C@@H](C)CO)C(=O)Cc2cc(NC(=O)Cc3ccccc3)ccc2O[C@@H]1CN(C)Cc1ccc(Cl)c(Cl)c1,88.2% (active)
